How the values were obtained:
Experiment in all cases: PBM binding z-score (relative to random genomic background probes); higher = stronger binding; sequences stand for … in GC…GCGATTGACAGCGTAGAATGAAGG
[1] = system: FXR:RXRa (NR concentration 270 nM, RXRa partner concentration 90 nM)
In short: (§1)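 Custom Agilent 4×180K protein-binding microarrays carried double-stranded probes, each with a 34-nt variable region. These regions held direct-repeat seeds, single-nucleotide variants, half-site ablations and random human genomic background sequences. Ligand-free nuclear receptor dimers were incubated on the arrays for 1 h, antibodies against each partner (one per run) detected binding, and scanned fluorescence was regression-normalized. Binding z-scores take the random background probes as reference.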

[2] = system: LXRa:RXRa (NR concentration 270 nM, RXRa partner concentration 90 nM)
In short: as §1

[3] = system: LXRa homodimer (NR concentration 270 nM)
In short: as §1

[4] = system: LXRb:RXRa (NR concentration 270 nM, RXRa partner concentration 90 nM)
In short: as §1

[5] = system: LXRb homodimer (NR concentration 270 nM)
In short: as §1

[6] = system: PPARa:RXRa (NR concentration 270 nM, RXRa partner concentration 90 nM)
In short: as §1

[7] = system: PPARg:RXRa (NR concentration 180 nM, RXRa partner concentration 90 nM)
In short: as §1

[8] = system: PPARg:RXRa 270nM:90nM, anti-RXR (NR concentration 270 nM, RXRa partner concentration 90 nM)
In short: as §1

[9] = system: PPARg:RXRa 30nM:10nM, anti-RXR (NR concentration 30 nM, RXRa partner concentration 10 nM)
In short: as §1

[10] = system: PPARg:RXRa 90nM:30nM, anti-RXR (NR concentration 90 nM, RXRa partner concentration 30 nM)
In short: as §1

[11] = system: PPARg:RXRa DBDmut IVT, anti-RXR (DBD mutation: RXRa K156A/R161A, NR concentration 270 nM, RXRa partner concentration 90 nM)
In short: as §1

[12] = system: PPARg:RXRa IVT, anti-PPARg (NR concentration 270 nM, RXRa partner concentration 90 nM)
In short: as §1

[13] = system: PPARg DBDmut:RXRa IVT, anti-PPARg (DBD mutation: PPARg1 K132A/R137A, NR concentration 270 nM, RXRa partner concentration 90 nM)
In short: as §1

[14] = system: PPARg DBDmut IVT, anti-PPARg (DBD mutation: PPARg1 K132A/R137A, NR concentration 270 nM)
In short: as §1

[15] = system: PPARg homodimer (NR concentration 180 nM)
In short: as §1

[16] = system: PXR:RXRa (NR concentration 270 nM, RXRa partner concentration 90 nM)
In short: as §1

[17] = system: PXR homodimer (NR concentration 270 nM)
In short: as §1

[18] = system: RARa:RXR (NR concentration 270 nM, RXRa partner concentration 90 nM)
In short: as §1

[19] = system: RARa homodimer (NR concentration 270 nM)
In short: as §1

[20] = system: RARb:RXRa (NR concentration 270 nM, RXRa partner concentration 90 nM)
In short: as §1

Sequence	PBM binding z-score [1]	PBM binding z-score [2]	PBM binding z-score [3]	PBM binding z-score [4]	PBM binding z-score [5]	PBM binding z-score [6]	PBM binding z-score [7]	PBM binding z-score [8]	PBM binding z-score [9]	PBM binding z-score [10]	PBM binding z-score [11]	PBM binding z-score [12]	PBM binding z-score [13]	PBM binding z-score [14]	PBM binding z-score [15]	PBM binding z-score [16]	PBM binding z-score [17]	PBM binding z-score [18]	PBM binding z-score [19]	PBM binding z-score [20]
CCAGCTAGGTCATGGTCAGCTAATCTACAGTATG	3.52	2.28	0.125	1.63	-0.361	3.57	2.98	3.29	0.995	2.17	4.7	4.17	0.901	0.516	1.52	1.12	-0.327	2.34	0.48	3.97
TCGAGTAGGTTAGCCGGGGCATTCAGCCAACATA	0.0762	-0.0841	-0.659	0.0461	-1.01	0.893	-0.0642	0.609	0.847	0.701	1.95	1.45	-0.971	-1.01	-0.00962	0.241	-0.374	0.484	-0.48	0.608
GTACCAAGGTGAATAGGTCCTTGATGAGTAGGCG	0.104	0.0189	-0.541	-0.255	-0.745	1.27	0.918	0.908	0.0599	0.237	1.68	1.9	-0.22	-0.0495	0.461	-0.118	-0.138	0.337	0.144	1.23
CGTTCAAGGTCAAGGTCAGTGAAAGAGACTCGAA	8.13	5.69	1.57	5.06	1.66	6.33	6.87	6.8	3.49	5.56	4.65	5.44	0.946	1.3	3.58	5.02	1.3	5.02	1.49	5.9
CGAACGGGGGCATGAGTTGATAGCAAATGCCGAT	3.26	2.81	0.42	4.42	6.73	3.99	2.63	4.68	2.82	3.84	3.7	5.31	8.66	10	2.78	3.06	1.34	2.78	0.977	2.79
ATCGAAAGGTCGTGAGGTGAGTCTACAGAAAGGC	4.96	3.75	0.0112	3.17	0.35	4.99	3.79	4.19	1.17	2.92	0.266	2.6	0.998	0.581	1.51	2.97	-0.0415	3.84	0.605	3.87
ATATGTAGGTTAGCTGGGGTCATTGAGACTAGGC	4.97	5.62	2.48	4.62	1.35	5.24	5.52	5.03	2.46	4.26	6.54	6.07	2.23	1.29	2.75	6.11	3.42	5.49	0.751	2.9
